# Reference: publication PMC5540273 (PLoS ONE, 2017)
# Tested on: ACVRL1
# Conditions: concentration: 1 μM,replicates: in singlicate; n = 1
# 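Note: KINOMEscan kinase panel screen.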
row,SMILES,%Inh
1,CN1CCN(CCNc2nc3cc(Oc4ccc(NC(=O)Nc5cc(C(F)(F)F)ccc5F)cc4)ccc3[nH]2)CC1.Cl.Cl [GW768504],0%
2,COc1cccc(OC)c1C(=O)Nc1cccc(-c2nn3ccccc3c2-c2ccnc(Nc3cccc(F)c3)n2)c1 [GSK361065],7%
3,CC(=O)Nc1ccc(-c2cc3ncnc(SCC(=O)O)c3s2)cc1,27%
4,COC(=O)c1cccc(NC(=O)NC2CCN(c3ccnc(Nc4cc(OC)c(OC)c(OC)c4)n3)C2)c1 (stereo not shown) [GSK1379767],0%
5,NC(=O)Nc1sc(-c2ccc(F)cc2)cc1C(N)=O [GW789449],0%
6,CCOC(=O)N1CCC(n2cnc(-c3ccc(F)cc3)c2-c2ccnc(N)n2)CC1 [SB-219952],10%
7,C[C@@H]1CCN(C(=O)N2CCCC2)C[C@@H]1N(C)c1ncnc2[nH]ccc12,0%
8,COc1cccc(C2=C(Nc3cccc(Cl)c3)C(=O)NC2=O)c1 [SB-341556],0%
9,COC(=O)c1cccc(NC(=O)NC2CCN(c3ccnc(NCc4ccc(F)cc4)n3)CC2)c1 [GSK1379860],0%
10,O=C(Nc1ccc(Oc2ccc3nc(NC(=O)C4CC4)cn3n2)c(F)c1)c1cccn(-c2ccccc2)c1=O,1%
11,Cn1ccc2ncnc(Oc3ccc(NC(=O)Nc4cncc(C(F)(F)F)c4)c(Cl)c3)c21,0%
12,CSc1nccc(-c2c(-c3ccc(F)cc3)ncn2CCCN2CCOCC2)n1.Cl [SB-217146],0%
13,CCn1c(-c2nonc2N)nc2cncc(CNC3CCNCC3)c21.Cl [SB-747651],0%
14,Cc1ccc(C(=O)Nc2ccc(Oc3ccc4nc(NC(=O)C5CC5)cn4c3)c(F)c2)c(=O)n1-c1ccccc1,0%
15,Cl.c1ccc(Oc2ccc(Nc3ccnc4cc(-c5ccc(CN6CCNCC6)o5)ccc34)cc2)nc1 [GW567142],0%
16,Nc1nccc(-c2ccc3c(N)n[nH]c3c2)n1 [GSK1034945],0%
17,O=C(Nc1cccc(C(F)(F)F)c1)c1cccc(Oc2ccc3nccn3n2)c1,0%

row,SMILES,%Inh
1,CCNCC(Cc1ccccc1)NC(=O)c1cc(Br)c(-c2ccnc3[nH]ccc23)s1.Cl.Cl (stereo not shown) [GSK1383280],0%
2,Cl.Nc1n[nH]c2cc(-c3ccccn3)ccc12 [GSK2189892],0%
3,O=C1NCCc2[nH]c(-c3ccncc3)cc21,19%
4,CS(=O)c1ccc(-c2coc3ccc(-c4n[nH]c(=O)o4)cc23)cc1 (stereo not shown),0%
5,Cc1ccn2nc(-c3ccc(F)cc3)c(-c3ccncc3)c2c1.Cl [GW457859],0%
6,Cn1ccc2ncnc(Oc3ccc(NC(=O)Nc4cnn(C(C)(C)C)c4)c(Cl)c3)c21,17%
7,Cn1ccc2ncnc(Oc3ccc(NC(=O)Nc4cccc(C(F)(F)F)c4)c(F)c3)c21,7%
8,COc1cc2ncn(-c3cc(OCC4CCCCC4)c(C(N)=O)s3)c2cc1OC [GSK204559],0%
9,COC(=O)Nc1nc2cc(Oc3ccc(NC(=O)Nc4cc(C(F)(F)F)ccc4Cl)cc3)ccc2[nH]1.Cl [GW697465],0%
10,N#Cc1cccc(C(=O)NC2CCN(c3ccnc(Nc4ccc(F)cc4)n3)C2)c1 (stereo not shown) [GSK1379708],0%
11,CN(c1cccc(CNc2nc(Nc3ccc4c(c3)CC(=O)N4)ncc2C(F)(F)F)c1)S(C)(=O)=O,0%
12,CNC(=O)c1ccccc1Nc1nc(Nc2cccc(CS(C)(=O)=O)c2)ncc1C.O=CO [GSK1520489],2%
13,C[C@@H](Oc1cc(-n2cnc3cc(-c4cnn(C)c4)ccc32)sc1C(N)=O)c1ccccc1Cl [GSK580432],0%
14,COc1cc2c(Nc3ccc(NC(=O)c4ccccc4)cc3)ncnc2cc1OCCCN1CCOCC1 [GSK301329],0%
15,CC(C)S(=O)(=O)N1CCN(Cc2ccc3c(c2)nc(NC(=O)c2ccsc2)n3C[C@H](O)c2ccccc2)CC1 [GW635815],0%
16,CC(=O)Nc1nc2cnc(Nc3cc(NC(=O)c4cccc(CC(C)(C)C#N)c4)ccc3C)nc2s1,0%
17,Cc1nnc(-c2ccc3occ(-c4ccc(S(C)=O)cc4)c3n2)o1 (stereo not shown),0%
